GDH-TPI counter-1: inhibits GDH-TPI coupling enzymes, artifact for Mtb FBA screen; 1.2% of 360,000 active; inhibition, % at 4.8 µM; AID 588335; GDH-TPI coupled enzyme counterscreen, NADH absorbance; in the data active = inhibition above about 30%
RecA intein inh: blocks M. tuberculosis RecA intein splicing | inhibition, % (concentration not given with the values) | 0.75% of 290,000 active | AID 2221 | cell-free RecA intein splicing, fluorescence; in the data active = inhibition above about 30%
Rv3671c inh: Rv3671c (M. tuberculosis) protease inhibition | P9WHR9 | inhibition, % at 5.96 µM | 0.048% of 320,000 active | AID 2606; in the data active = inhibition above about 38%;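 note: extracellular domain of Rv3671c used as enzyme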
Mtb betalactam: beta-lactam sensitization of Mtb H37Rv; M. tuberculosis H37Rv growth with meropenem, percent inhibition; inhibition, % at 25 µM; 0.27% of 330,000 active; AID 434955;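 note: growth measured after seven days incubation then overnight dye step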
Mtb FBA inh: inhibitors of M. tuberculosis fructose-bisphosphate aldolase | purified M. tuberculosis FBA, fluorescence read-out | inhibition, % at 1 µM | 2.3% of 360,000 active | AID 588726; in the data active = inhibition above about 27%
Target sequence (P9WQA3 whole entry, looked up): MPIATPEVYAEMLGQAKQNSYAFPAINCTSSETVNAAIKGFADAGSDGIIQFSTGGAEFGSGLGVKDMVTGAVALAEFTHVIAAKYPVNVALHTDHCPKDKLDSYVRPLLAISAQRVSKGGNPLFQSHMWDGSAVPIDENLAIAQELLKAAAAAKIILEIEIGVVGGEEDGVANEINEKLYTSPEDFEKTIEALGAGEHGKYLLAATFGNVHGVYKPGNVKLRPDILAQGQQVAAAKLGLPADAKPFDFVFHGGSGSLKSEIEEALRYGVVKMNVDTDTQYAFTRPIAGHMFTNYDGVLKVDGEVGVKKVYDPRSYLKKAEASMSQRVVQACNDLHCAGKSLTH
UGM FP inh: inhibitors of M. tuberculosis UDP-galactopyranose mutase; inhibition, % at 10 µM; P9WIQ1; purified UGM, fluorescence polarization probe displacement; 0.06% of 320,000 active; in the data active = inhibition above about 10%, passing the limit was not always enough
Mtb FBA confirm: Mtb FBA inhibition, confirmed | purified M. tuberculosis FBA, fluorescence read-out | 78% of 5,600 active | inhibition, % at 1 µM | shares compounds with Mtb FBA inh | AID 651616; in the data active = inhibition above about 27%
GDH-TPI counter-2: GDH-TPI inhibition counter-screen for FBA inhibitors | shares compounds with Mtb FBA inh | GDH-TPI coupled enzyme counterscreen, fluorescence | inhibition, % at 1 µM | 81% of 5,600 active; in the data active = inhibition above about 10%
GDH-TPI DR: inhibits GDH-TPI coupling enzymes in dose response | shares compounds with Mtb FBA inh | GDH-TPI coupled enzyme assay, fluorescence, artifact counterscreen | IC50, µM | 79% of 170 active | AID 652145
A number is an active result. Only some compounds are listed: those with a hit (about 4% of all), similar ones and a draw of the others. Unless noted, the rule behind the calls is not given here.

For COc1cccc(-n2cnc3scc(-c4cccs4)c3c2=O)c1 the results were GDH-TPI counter-1 inactive, RecA intein inh inactive, Rv3671c inh inactive, Mtb betalactam inactive, Mtb FBA inh inactive and UGM FP inh inactive.
`C=CCNC(=O)/C(C#N)=C/c1c(N2CCN(c3ccc(OC)cc3)CC2)nc2c(C)cccn2c1=O` gave GDH-TPI counter-1 inactive, RecA intein inh inactive, Rv3671c inh inactive, Mtb betalactam inactive, Mtb FBA inh 46, UGM FP inh inactive, Mtb FBA confirm 174 and GDH-TPI counter-2 158.
For CCOC(=O)C1=C(c2ccccc2)OC(N)=C(C#N)C1c1cccnc1 (centres undefined) the results were GDH-TPI counter-1 inactive, RecA intein inh inactive, Rv3671c inh inactive, Mtb betalactam inactive, Mtb FBA inh inactive and UGM FP inh inactive.
`Cc1ccc(NC(=O)Nc2cccc(Cl)c2)c(C(=O)O)c1` gave GDH-TPI counter-1 inactive, RecA intein inh inactive, Rv3671c inh inactive, Mtb betalactam inactive, Mtb FBA inh 94, UGM FP inh inactive, Mtb FBA confirm 104 and GDH-TPI counter-2 78.
COc1ccc2nc(C)cc(C(=O)O)c2c1 was read as GDH-TPI counter-1 inactive, RecA intein inh inactive, Rv3671c inh inactive, Mtb betalactam inactive, Mtb FBA inh 78.7, UGM FP inh inactive, Mtb FBA confirm inactive, GDH-TPI counter-2 inactive and GDH-TPI DR 2.33.
`C=CCN(CC=C)c1cnn(-c2nc3ccccc3[nH]2)c(=O)c1Cl` gave GDH-TPI counter-1 inactive, RecA intein inh inactive, Rv3671c inh inactive, Mtb betalactam inactive, Mtb FBA inh inactive and UGM FP inh inactive.
Screening CCc1nnc(NC(=O)C2CCN(S(=O)(=O)Cc3ccccc3)CC2)s1 returned GDH-TPI counter-1 inactive, Rv3671c inh inactive, Mtb betalactam inactive, Mtb FBA inh 35, UGM FP inh inactive, Mtb FBA confirm 86 and GDH-TPI counter-2 69.
For O=C(CCc1c[nH]c2ccccc12)N[C@@H](Cc1c[nH]c2ccc(O)cc12)C(=O)O the results were GDH-TPI counter-1 inactive, RecA intein inh inactive, Rv3671c inh inactive, Mtb betalactam inactive, Mtb FBA inh inactive and UGM FP inh inactive.
COc1ccc2c(C)c(CC(=O)N3C[C@H]4C[C@@H](C3)c3cccc(=O)n3C4)c(=O)oc2c1 was read as GDH-TPI counter-1 inactive, RecA intein inh inactive, Rv3671c inh inactive, Mtb betalactam inactive, Mtb FBA inh 111, UGM FP inh inactive, Mtb FBA confirm 146 and GDH-TPI counter-2 104.
COc1ccc(N2CCN(CCC(N)=O)CC2)cc1 was read as GDH-TPI counter-1 inactive, RecA intein inh inactive, Rv3671c inh inactive, Mtb betalactam inactive, Mtb FBA inh 31.1, UGM FP inh inactive, Mtb FBA confirm 77.8 and GDH-TPI counter-2 53.0.
`NS(=O)(=O)c1ccc(CCNC(=O)COC(=O)/C=C/c2cc(Br)ccc2F)cc1` gave GDH-TPI counter-1 inactive, Rv3671c inh inactive, Mtb betalactam inactive, Mtb FBA inh inactive and UGM FP inh inactive.
Screening CCc1ccccc1NC(=O)CCC(=O)N1CCN(C(C)=O)CC1 returned GDH-TPI counter-1 inactive and Mtb FBA inh inactive.
O=C(NCC1(N2CCCCC2)CCCCC1)c1ccc(NS(=O)(=O)c2ccccc2)cc1 was read as GDH-TPI counter-1 inactive, RecA intein inh inactive, Rv3671c inh inactive, Mtb betalactam inactive, Mtb FBA inh inactive and UGM FP inh inactive.
For CC(=O)Nc1cc(-c2cccc(C)c2)cn2c(-c3ccc(S(C)(=O)=O)cc3)cnc12 the results were GDH-TPI counter-1 inactive, Mtb FBA inh 35.0, Mtb FBA confirm inactive and GDH-TPI counter-2 inactive.
Cc1c(C)c2ccc(OCC(=O)Nc3ccc(CN4CCOCC4)cc3)cc2oc1=O was read as GDH-TPI counter-1 inactive, RecA intein inh inactive, Rv3671c inh inactive, Mtb betalactam inactive, Mtb FBA inh 47, UGM FP inh inactive, Mtb FBA confirm 88 and GDH-TPI counter-2 86.
Cc1ccccc1N1C(N)=NC(N)=NC1(C)C was read as GDH-TPI counter-1 inactive, RecA intein inh inactive, Rv3671c inh inactive, Mtb betalactam inactive, Mtb FBA inh 76, UGM FP inh inactive, Mtb FBA confirm active and GDH-TPI counter-2 active.
`O=C(NCC1CCCO1)C1CCCN(S(=O)(=O)c2cc(Cl)ccc2Cl)C1` (centres undefined) gave GDH-TPI counter-1 inactive, RecA intein inh inactive, Rv3671c inh inactive, Mtb betalactam inactive, Mtb FBA inh inactive and UGM FP inh inactive.
Cc1c(O)ccc2c(CN3CCN(CCO)CC3)cc(=O)oc12 was read as GDH-TPI counter-1 inactive, RecA intein inh inactive, Rv3671c inh inactive, Mtb betalactam inactive, Mtb FBA inh 74, UGM FP inh inactive, Mtb FBA confirm 69 and GDH-TPI counter-2 63.
For CCc1ccc(/C(C)=N/NS(=O)(=O)c2ccc(OC)cc2)s1 the results were GDH-TPI counter-1 inactive, RecA intein inh inactive and Mtb FBA inh inactive.
For O=C(c1ccc(N2CCN(C(=O)c3ccccc3Br)CC2)cc1)c1cccc(F)c1 the results were GDH-TPI counter-1 inactive, RecA intein inh inactive, Rv3671c inh inactive, Mtb betalactam inactive, Mtb FBA inh inactive and UGM FP inh inactive.
`Cc1ccnc(NC(=O)c2cc(S(=O)(=O)N3CCCCC3)ccc2Cl)c1` gave GDH-TPI counter-1 inactive, RecA intein inh inactive, Rv3671c inh inactive, Mtb betalactam inactive, Mtb FBA inh 38, UGM FP inh inactive, Mtb FBA confirm 92 and GDH-TPI counter-2 84.
`Cc1ccc(C)c(C2NC(=O)c3ccccc3N2)c1` (centres undefined) gave GDH-TPI counter-1 inactive, RecA intein inh inactive, Rv3671c inh inactive, Mtb betalactam inactive, Mtb FBA inh 63, UGM FP inh inactive, Mtb FBA confirm 93 and GDH-TPI counter-2 72.
`Cn1c(=O)c2cc3ccccc3nc2n(C)c1=O` gave GDH-TPI counter-1 inactive, RecA intein inh inactive, Rv3671c inh inactive, Mtb betalactam inactive, Mtb FBA inh 35.8, UGM FP inh inactive, Mtb FBA confirm 59.0 and GDH-TPI counter-2 51.0.
COc1cccc(COc2ccc3c(C)cc(=O)oc3c2)c1 was read as GDH-TPI counter-1 inactive, RecA intein inh inactive, Rv3671c inh inactive, Mtb betalactam inactive, Mtb FBA inh inactive and UGM FP inh inactive.
Screening CCCCN(C(=O)c1ccc(C)cc1)c1c(N)n(CCC)c(=O)[nH]c1=O returned GDH-TPI counter-1 inactive, Rv3671c inh inactive, Mtb betalactam inactive, Mtb FBA inh inactive and UGM FP inh inactive.
S=c1[nH]c(-c2ccccc2)cn1/N=C/c1cccnc1 was read as GDH-TPI counter-1 inactive, RecA intein inh inactive, Rv3671c inh inactive, Mtb betalactam inactive, Mtb FBA inh 33.8, UGM FP inh inactive, Mtb FBA confirm 94.2 and GDH-TPI counter-2 84.5.

Compound activity as filed in PubChem BioAssay.
